Compounds with a hit are over-represented: about 2.3% of the library has one in this group of screens.
SENP7 inh: SENP7 protease inhibitors, primary screen, biochemical, luminescence, uHTS | Sentrin-specific protease 7 (Homo sapiens), Q9BQF6 | recombinant SENP7, Z-RLRGG-aminoluciferin luminescence, 40 min | inhibition, % at 5 µM | hit rate 1.5% among 330,000 | AID 434973, 2010;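 active = inhibition above about 50% at the single test dose, limit read from the data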;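 also: plate controls were DMSO with enzyme for no effect and no enzyme buffer wells for full effect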
SENP8 block-1: SENP8 protease inhibitors, primary screen, biochemical, luminescence; Sentrin-specific protease 8 (Homo sapiens), Q96LD8; purified SENP8, Z-RLRGG-aminoluciferin cleavage; inhibition, % at 10 µM; hit rate 1.2% among 330,000; AID 2540, 2010; in the data active = inhibition above about 50%
LGR2 inh: inhibitors of bursicon-induced LGR2 CRE-luciferase signal, primary screen, cell-based, HEK293, CRE-luciferase reporter, bursicon stimulation | bursicon-stimulated, 4 h | inhibition, % at 9.99 µM | hit rate 0.35% among 380,000 | Drosophila bursicon receptor LGR2 (rickets);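 active = drop in luminescence signal, shown as inhibition above about 50% in the replicate tests, limit read from the data, passing the limit was not always enough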;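 also: agonist challenge used bursicon conditioned medium at about half maximal strength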
HSP90 inh: HSP90 inhibitors, primary screen, cell lysate, luminescence; Heat shock protein HSP 90 (rabbit reticulocyte lysate; luciferase refolding); Rabbit reticulocyte lysate, luciferase refolding luminescence, 3 h; inhibition, % at 5.6 µM; hit rate 0.91% among 290,000; AID 1789, 2009;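 active = inhibition above the screen-wide mean plus 3 SD, computed separately per campaign, cut at about 16% in these data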;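 also: 0% = DMSO wells and 100% = 60 µM geldanamycin wells; inhibitors lower the luminescence because luciferase stays unfolded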
SENP8 block-2: human SENP8 protease inhibitors, primary screen, biochemical, fluorescence, Nedd8 protein substrate, uHTS | Sentrin-specific protease 8 (Homo sapiens), Q96LD8 | recombinant SENP8 | inhibition, % at 20 µM | hit rate 0.64% among 360,000 | AID 602440, 2012; in the data active = inhibition mostly above about 40%, no sharp cut-off; inactive = mostly below about 27%
SENP6 inh: SENP6 protease inhibitors, primary screen, biochemical, luminescence, uHTS. Sentrin-specific protease 6 (Homo sapiens), Q9GZR1. Recombinant SENP6 catalytic domain, aminoluciferin luminescence. inhibition, % at 10 µM. hit rate 1.8% among 330,000. AID 2599, 2010;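 active = inhibition above about 50% at the single tested dose, limit read from the data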;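 also: plate controls were DMSO wells with enzyme for no effect and DMSO wells lacking enzyme for full effect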
Target sequence (Q9GZR1 628-1112 limits assumed): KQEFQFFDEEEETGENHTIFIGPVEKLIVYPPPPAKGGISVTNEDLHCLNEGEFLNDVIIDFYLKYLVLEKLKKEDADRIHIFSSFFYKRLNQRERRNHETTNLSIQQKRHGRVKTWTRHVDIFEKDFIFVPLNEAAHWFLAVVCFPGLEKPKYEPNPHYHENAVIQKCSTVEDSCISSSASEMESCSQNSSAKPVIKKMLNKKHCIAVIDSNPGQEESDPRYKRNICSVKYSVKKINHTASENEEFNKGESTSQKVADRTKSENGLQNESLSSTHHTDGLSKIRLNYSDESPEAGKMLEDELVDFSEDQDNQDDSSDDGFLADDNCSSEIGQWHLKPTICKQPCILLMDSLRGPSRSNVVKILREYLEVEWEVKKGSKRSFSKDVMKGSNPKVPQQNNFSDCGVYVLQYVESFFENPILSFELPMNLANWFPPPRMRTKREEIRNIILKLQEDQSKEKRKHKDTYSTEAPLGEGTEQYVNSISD
SENP8 conf: human SENP8 protease inhibitors, confirmation, biochemical, Nedd8 protein substrate, single concentration. inhibition, % at 25 µM. shares compounds with SENP8 block-2. hit rate 15% among 1,400. purified SENP8, Nedd8-AMC/pro-Nedd8 cleavage fluorescence, 30 min; in the data active = inhibition mostly above about 39%, no sharp cut-off; inactive = mostly below about 34%
An asterisk follows results filed as active.

What do the screens show for `CC(C)[C@H]1C(=O)Nc2ccccc2N1C(=O)N[C@@H](Cc1ccccc1)C(=O)N[C@@H](C(=O)O)c1ccccc1`?
SENP7 inh: 4.5; SENP8 block-1: 1.3; HSP90 inh: -2.3; SENP8 block-2: 43.6*; SENP6 inh: -5.3; SENP8 conf: 12.0

How did c1ccc(/N=C2\N=C(Nc3ccccn3)c3ccccc32)nc1 do in these assays?
SENP7 inh: 5.8; SENP8 block-1: 7.0; LGR2 inh: 1.4; SENP8 block-2: 42.1*; SENP6 inh: 29.4; SENP8 conf: 8.1

What do the screens show for `Nc1cccc2nsnc12`?
SENP7 inh: 23.5; SENP8 block-1: 11.4; LGR2 inh: 22.8; HSP90 inh: -0.3; SENP8 block-2: 48.5*; SENP6 inh: 40.1; SENP8 conf: 12.6

Results for COCC(=O)Nc1ccc2c(c1)OC[C@H](C)N(Cc1cc(F)ccc1F)C[C@@H](C)[C@@H](OC)CN(C)C2=O ?
LGR2 inh: -0.6

Results for COc1ccc(N2CC(C(=O)N[C@@H](C)C(=O)N[C@H](CO)c3ccccc3)CC2=O)cc1 (stereo partly drawn) ?
SENP7 inh: 0.9; SENP8 block-1: 0.6; LGR2 inh: -3.9; HSP90 inh: -2.5; SENP8 block-2: 53.1*; SENP6 inh: -8.9; SENP8 conf: 13.1

How did CCOc1ccc(CCNC(=O)C(C)n2nc(C)n3c(cc4occc43)c2=O)cc1OCC (stereo not drawn) do in these assays?
SENP7 inh: -2.8; SENP8 block-1: -12.5; HSP90 inh: 7.0; SENP8 block-2: 42.2*; SENP6 inh: -20.9; SENP8 conf: 13.1

Results for COc1ccccc1S(=O)(=O)N[C@@H]1C=C[C@H](CC(=O)N2CCN(C)CC2)O[C@H]1CO ?
LGR2 inh: 15.0

Results for COc1ccc(Cn2c(C3CC3)nc3ccc(NC(=O)c4cccnc4)cc3c2=O)cc1 ?
SENP7 inh: 3.3; SENP8 block-1: 0.8; HSP90 inh: 5.5; SENP8 block-2: -37.3; SENP6 inh: -9.6

What do the screens show for `C[C@@H](NC(=O)C[C@H]1CC[C@@H]2[C@H](COC[C@H](O)CN2C(=O)Nc2ccccc2)O1)c1ccccc1`?
LGR2 inh: 10.1

What do the screens show for `COc1ccccc1N1CCN(/N=C/c2ccc(O)c(O)c2)CC1`?
SENP7 inh: -4.6; SENP8 block-1: -8.3; LGR2 inh: -36.4; HSP90 inh: -7.5; SENP6 inh: 11.5

Results for N/C(=N\OC(=O)c1ccccc1Cl)c1ccncc1 ?
SENP7 inh: 49.0; SENP8 block-1: 36.8; LGR2 inh: -15.1; HSP90 inh: -2.8; SENP8 block-2: 14.0; SENP6 inh: 14.8

Results for CN(C)c1ccc2nsnc2c1[N+](=O)[O-] ?
SENP7 inh: -2.0; SENP8 block-1: 2.1; HSP90 inh: 3.1; SENP8 block-2: 42.7*; SENP6 inh: -12.6; SENP8 conf: 1.9

Results for CC1=NN(c2ccc(C(=O)O)c(N)c2)C(=O)C1 ?
SENP7 inh: 17.9; SENP8 block-1: -0.8; LGR2 inh: 0.9; HSP90 inh: 1.2; SENP8 block-2: -44.1; SENP6 inh: 35.3

How did CCOC(=O)C1CCN(c2nc(N)c3c(N)nc(SCC(=O)O)cc3c2C#N)CC1 do in these assays?
LGR2 inh: 10.8; HSP90 inh: 0.0; SENP8 block-2: -414.8

Results for Cc1ccc(NC(=S)N/N=C/c2ccc([N+](=O)[O-])s2)cc1 ?
SENP7 inh: 1.5; SENP8 block-1: 6.7; LGR2 inh: -23.2; HSP90 inh: 1.0; SENP8 block-2: 40.3*; SENP6 inh: 24.5; SENP8 conf: 53.0*
